# Reference: PubChem BioAssay (EPA / NIEHS)
# Results filed as inconclusive are left out. Some compounds were tested as several samples or in several runs, with calls that do not always agree. Activity calls are given as the source filed them. How the source made its calls: active means hit-call score of the fitted dose curve at least 0.9, where 1 is the maximum; inconclusive means response in the unintended direction; inactive means score below 0.9.
# Experiments:
# [1] = molecular target: rat Corticotropin Releasing Factor Receptor (CRF), Crhr1 (gene 58959) (UniProt P35353); assay: NVS_GPCR_rCRF: NovaScreen (NVS) G Protein-Coupled Receptor Assay for rat Corticotropin Releasing Factor Receptor (CRF) (AID 2283300)
# Summary of the method: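 Rat cortical membranes used as receptor source in a radioligand competitive displacement binding assay; scintillation read 2 h after dosing. Primary screen run in duplicate at 25 uM; loss of signal versus DMSO baseline indicates binding.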
# [2] = molecular target: rat Glutamate, AMPA Site (AMPA), Gria1 (gene 50592) (UniProt P19490); assay: NVS_LGIC_rAMPA: NovaScreen (NVS) Ligand-Gated Ion Channel Assay for rat Glutamate, AMPA Site (AMPA) (AID 2283324)
# Summary of the method: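 Rat forebrain membranes; radioligand binding read 1 h after dosing by filtration and scintillation counting. Duplicate single-point screen at 25 uM, then concentration-response to 50 uM for threshold hits (e.g. 30% inhibition); loss of signal vs DMSO.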
# [3] = molecular target: human Neonicotinoid receptor (NNR), CHRNA2 (gene 1135) (UniProt Q15822); assay: NVS_LGIC_hNNR_NBungSens: NovaScreen (NVS) Ligand-Gated Ion Channel Assay for human Neonicotinoid receptor (NNR) (AID 2283313)
# Description: NVS_LGIC_hNNR_NBungSens is a biochemical, single-readout assay that uses extracted gene-proteins from Human neuroblastoma membrane cells in a tissue-based cell-free assay. Measurements were taken 2 hours after chemical dosing in a 48-well plate.NVS_LGIC_hNNR_NBungSens is one of one assay component(s) measured or calculated from the NVS_LGIC_hNNR_NBungSens assay. It is designed to make measurements of radioligand binding, a form of binding reporter, as detected with scintillation counting signals by Filter-based radiodetection technology.Data from the assay component NVS_LGIC_hNNR_NBungSens was analyzed into 1 assay endpoint. This assay endpoint, NVS_LGIC_hNNR_NBungSens, was analyzed in the positive analysis fitting direction relative to DMSO as the negative control and baseline of activity. Using a type of binding reporter, loss-of-signal activity can be used to understand changes in the binding as they relate to the gene CHRNA2. Furthermore, this assay endpoint can be referred to as a primary readout, because the performed assay has only produced 1 assay endpoint. To generalize the intended target to other relatable targets, this assay endpoint is annotated to the ion channel intended target family, where the subfamily is ligand-gated ion channel. […]
# [4] = molecular target: rat Neonicotinoid receptor (NNR), Chrna7 (gene 25302) (UniProt Q05941); assay: NVS_LGIC_rNNR_BungSens: NovaScreen (NVS) Ligand-Gated Ion Channel Assay for rat Neonicotinoid receptor (NNR) (AID 2283315)
# Summary of the method: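 Radioligand displacement binding on rat cortical membranes, 2.5 h incubation, filtration and scintillation counting. Loss of specific binding fitted relative to DMSO.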
# [5] = molecular target: Voltage-dependent N-type calcium channel subunit alpha-1B (Rattus norvegicus) (UniProt Q02294); assay: NVS_IC_rCaChN: NovaScreen (NVS) Ion Channel Assay for rat Calcium Channel, Type N (CaChN) (AID 2283317)
# [6] = NVS_IC_rCaDHPRCh_L: NovaScreen (NVS) Ion Channel Assay for rat Calcium Channel, Type L, Dihydropyridine Site (CaDHPRCh_L) (AID 2283320)
# Summary of the method: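 Radioligand binding to dihydropyridine site on rat cortical membranes, filter-based scintillation counting, 1 h after dosing. Screened in duplicate at 25 uM; actives rerun in concentration-response up to 50 uM. Loss of signal versus DMSO baseline.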
# [7] = molecular target: rat Gamma-Aminobutyric Acid Type A Receptor, Non-Selective (GABAR-NonSelective), Gabra1 (gene 29705) (UniProt P62813); assay: NVS_LGIC_rGABAR_NonSelective: NovaScreen (NVS) Ligand-Gated Ion Channel Assay for rat Gamma-Aminobutyric Acid Type A Receptor, Non-Selective (GABAR-NonSelective) (AID 2283326)
# Summary of the method: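 Radioligand displacement on rat whole-brain extract, 1 h, filter scintillation readout; signal loss fitted versus DMSO. Primary screen in duplicate at 25 uM; hits (e.g. ≥30% inhibition) retested in concentration-response up to 50 uM.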
# [8] = molecular target: rat Glutamate, NMDA Agonist Site (GluNMDA), Grin1 (gene 24408) (UniProt P35439); assay: NVS_LGIC_rGluNMDA_Agonist: NovaScreen (NVS) Ligand-Gated Ion Channel Assay for rat Glutamate, NMDA Agonist Site (GluNMDA) (AID 2283327)
# Summary of the method: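 Rat forebrain membranes, radioligand binding in the agonist-site protocol; 1 h after dosing; filter-based scintillation counting. Single-concentration duplicate screen at 25 uM, then concentration-response up to 50 uM for actives; gain-of-signal vs DMSO.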
# rat Neonicotinoid receptor (NNR), Chrna7 (gene 25302), sequence (Q05941 whole entry, looked up): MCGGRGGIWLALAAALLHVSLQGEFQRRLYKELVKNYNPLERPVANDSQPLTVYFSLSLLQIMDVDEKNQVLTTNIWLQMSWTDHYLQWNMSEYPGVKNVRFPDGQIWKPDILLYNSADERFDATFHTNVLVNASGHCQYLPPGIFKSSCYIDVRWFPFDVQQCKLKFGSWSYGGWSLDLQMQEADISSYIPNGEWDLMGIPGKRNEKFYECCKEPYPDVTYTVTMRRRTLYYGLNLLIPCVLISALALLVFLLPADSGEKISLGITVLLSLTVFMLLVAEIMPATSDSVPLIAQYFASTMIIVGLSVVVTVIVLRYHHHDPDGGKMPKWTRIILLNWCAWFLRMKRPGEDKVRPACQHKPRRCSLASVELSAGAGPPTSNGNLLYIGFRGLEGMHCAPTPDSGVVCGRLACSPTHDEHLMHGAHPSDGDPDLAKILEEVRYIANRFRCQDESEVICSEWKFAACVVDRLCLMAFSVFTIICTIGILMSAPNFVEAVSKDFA
# rat Gamma-Aminobutyric Acid Type A Receptor, Non-Selective (GABAR-NonSelective), Gabra1 (gene 29705), sequence (P62813 whole entry, looked up): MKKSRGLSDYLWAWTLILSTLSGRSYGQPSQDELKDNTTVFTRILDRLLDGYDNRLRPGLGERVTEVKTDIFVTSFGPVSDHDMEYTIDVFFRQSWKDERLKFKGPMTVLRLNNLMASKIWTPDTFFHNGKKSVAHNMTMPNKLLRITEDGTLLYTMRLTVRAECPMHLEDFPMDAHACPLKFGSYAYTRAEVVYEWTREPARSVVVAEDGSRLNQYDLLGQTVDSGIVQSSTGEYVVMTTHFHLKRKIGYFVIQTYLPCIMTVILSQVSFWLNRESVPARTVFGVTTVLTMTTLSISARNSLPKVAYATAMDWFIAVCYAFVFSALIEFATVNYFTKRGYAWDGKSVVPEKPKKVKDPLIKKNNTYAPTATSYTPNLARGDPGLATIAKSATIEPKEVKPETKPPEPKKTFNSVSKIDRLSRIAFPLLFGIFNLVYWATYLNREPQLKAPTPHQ
# rat Corticotropin Releasing Factor Receptor (CRF), Crhr1 (gene 58959), sequence (P35353 whole entry, looked up): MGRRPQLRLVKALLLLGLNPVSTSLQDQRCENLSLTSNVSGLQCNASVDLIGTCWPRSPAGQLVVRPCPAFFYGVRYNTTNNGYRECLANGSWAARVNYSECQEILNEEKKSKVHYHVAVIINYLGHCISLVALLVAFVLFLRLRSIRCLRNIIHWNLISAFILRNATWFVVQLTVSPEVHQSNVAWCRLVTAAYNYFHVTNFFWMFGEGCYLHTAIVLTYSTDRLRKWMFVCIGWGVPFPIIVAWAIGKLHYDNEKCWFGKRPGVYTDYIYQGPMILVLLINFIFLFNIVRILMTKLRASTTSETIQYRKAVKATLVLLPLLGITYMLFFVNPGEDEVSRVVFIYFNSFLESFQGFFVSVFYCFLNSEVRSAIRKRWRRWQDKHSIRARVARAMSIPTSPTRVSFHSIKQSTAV
# rat Glutamate, AMPA Site (AMPA), Gria1 (gene 50592), sequence (P19490 whole entry, looked up): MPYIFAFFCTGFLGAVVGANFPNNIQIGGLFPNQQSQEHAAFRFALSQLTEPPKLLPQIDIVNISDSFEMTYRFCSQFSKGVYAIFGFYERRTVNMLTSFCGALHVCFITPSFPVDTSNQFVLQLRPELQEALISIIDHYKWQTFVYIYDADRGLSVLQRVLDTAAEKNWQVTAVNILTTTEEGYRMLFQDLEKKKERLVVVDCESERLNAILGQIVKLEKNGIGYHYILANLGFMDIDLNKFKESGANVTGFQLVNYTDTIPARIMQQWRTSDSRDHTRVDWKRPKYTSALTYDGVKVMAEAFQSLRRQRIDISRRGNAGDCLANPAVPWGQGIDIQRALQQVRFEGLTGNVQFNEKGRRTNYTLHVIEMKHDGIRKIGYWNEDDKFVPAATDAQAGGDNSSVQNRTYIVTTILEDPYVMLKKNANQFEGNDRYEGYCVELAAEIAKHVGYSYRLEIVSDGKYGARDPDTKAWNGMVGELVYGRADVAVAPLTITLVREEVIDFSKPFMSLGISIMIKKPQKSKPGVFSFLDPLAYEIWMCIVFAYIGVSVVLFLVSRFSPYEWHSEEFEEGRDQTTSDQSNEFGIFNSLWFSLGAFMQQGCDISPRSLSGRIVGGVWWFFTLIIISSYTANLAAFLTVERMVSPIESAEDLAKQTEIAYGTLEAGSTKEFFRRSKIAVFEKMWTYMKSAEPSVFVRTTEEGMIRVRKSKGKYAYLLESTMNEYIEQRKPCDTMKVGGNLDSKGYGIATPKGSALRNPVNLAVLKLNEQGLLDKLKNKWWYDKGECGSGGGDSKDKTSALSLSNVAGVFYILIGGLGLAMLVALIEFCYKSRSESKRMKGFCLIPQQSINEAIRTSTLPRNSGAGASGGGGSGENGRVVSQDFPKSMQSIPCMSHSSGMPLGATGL
# human Neonicotinoid receptor (NNR), CHRNA2 (gene 1135), sequence (Q15822 whole entry, looked up): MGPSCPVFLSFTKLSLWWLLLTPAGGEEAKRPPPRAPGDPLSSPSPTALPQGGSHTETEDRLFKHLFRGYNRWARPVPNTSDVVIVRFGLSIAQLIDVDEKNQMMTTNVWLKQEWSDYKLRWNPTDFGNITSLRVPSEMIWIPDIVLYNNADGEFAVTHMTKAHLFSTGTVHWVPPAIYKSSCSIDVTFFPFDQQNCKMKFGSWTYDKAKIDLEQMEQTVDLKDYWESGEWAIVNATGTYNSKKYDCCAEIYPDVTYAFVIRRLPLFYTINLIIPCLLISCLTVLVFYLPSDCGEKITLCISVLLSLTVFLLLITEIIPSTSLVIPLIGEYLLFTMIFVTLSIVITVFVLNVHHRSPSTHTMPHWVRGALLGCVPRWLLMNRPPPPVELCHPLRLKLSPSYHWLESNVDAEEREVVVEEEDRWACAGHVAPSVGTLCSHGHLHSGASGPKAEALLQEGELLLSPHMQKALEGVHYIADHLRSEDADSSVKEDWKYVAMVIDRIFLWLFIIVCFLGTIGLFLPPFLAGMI
structure (smiles),measurement,setting,value
CN(C)C(=S)S,outcome,[1],inactive
same,outcome,[2],inactive
O=C(N[C@H]1CN2CCC1CC2)c1ccc2c(c1)OCCO2,AC50,[3],12.1 µM (active)
O=C1C[C@@H]2OCC=C3CN4CC[C@]56c7ccccc7N1[C@H]5[C@H]2[C@H]3C[C@H]46,outcome,[4],inactive
C[N+](C)(C)Cc1ccccc1,AC50,[4],25 µM (active)
same,outcome,[4],inactive
O=C(O)C1(c2ccc3c(c2)OC[C@H](Cc2ccc(-c4ccccc4)cc2)[C@H]3O)CCCC1,outcome,[5],inactive
Clc1cccc(Cl)c1,outcome,[6],inactive
Oc1cc(Cl)c(Cl)cc1Cl,outcome,[7],inactive
CCCCCCCCCCCCc1cccc(S(=O)(=O)O)c1,outcome,[8],inactive
